Reference: PubChem BioAssay AID1159580 (chemical genetic matrix, 2015)
Where “and” joins values, the source holds several entries; their conditions need not be identical. Equal entries are not always repeated. About 2,000 (36%) of roughly 5,500 compounds were called active. Another 18% or so got no clear call; they are omitted. No stated cut-off is given here; in the data, active means normalized growth mostly below about 0.91 (no sharp cut-off); inconclusive means no clear call, values can overlap the other calls; inactive means mostly above about 0.92. Some of the results follow.

Test: chemical genetic growth profiling, strain panel (AID 1159580);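 further: tested at 20 µM; growth read once vehicle control cultures reached saturation at 30 °C; 1 = growth at the plate median or of vehicle wells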
Settings: S. cerevisiae deletion strains, growth OD

Measured: normalized growth

CC(C)Nc1nc(Cl)nc(NC(C)C)n1
inactive: locus YAL013W, strain DEP1, stronger effect = lower value 1.01 | locus YAL021C, strain ccr4, stronger effect = lower value 1 | locus YAL026C, strain drs2, stronger effect = lower value 0.996 | locus YAL030W, strain snc1, stronger effect = lower value 0.998 | locus YBL061C, strain skt5, stronger effect = lower value 0.996 | locus YBR009C, strain hhf1, stronger effect = lower value 1 | locus YBR021W, strain FUR4, stronger effect = lower value 1.01 | locus YBR023C, strain chs3, stronger effect = lower value 0.992 | locus YBR171W, strain sec66, stronger effect = lower value 0.995 | locus YBR229C, strain ROT2, stronger effect = lower value 0.993 | locus YBR231C, strain swc5, stronger effect = lower value 0.996 | locus YBR279W, strain paf1, stronger effect = lower value 0.994 | locus YCL011C, strain gbp2, stronger effect = lower value 0.992 | locus YCL016C, strain dcc1, stronger effect = lower value 1 | locus YCL029C, strain bik1, stronger effect = lower value 1.01 | locus YCL061C, strain MRC1, stronger effect = lower value 0.987 | locus YCL069W, strain vba3, stronger effect = lower value 1.01 | locus YCR088W, strain abp1, stronger effect = lower value 0.992 | locus YDL005C, strain med2, stronger effect = lower value 0.998 | locus YDL035C, strain GPR1, stronger effect = lower value 1.01 | locus YDL040C, strain nat1, stronger effect = lower value 0.999 | locus YDL074C, strain BRE1, stronger effect = lower value 1.01 | locus YDL101C, strain DUN1, stronger effect = lower value 1.01 | locus YDL134C, strain PPH21, stronger effect = lower value 1.01 | locus YDL185W, strain tfp1, stronger effect = lower value 1.01 | locus YDL192W, strain arf1, stronger effect = lower value 1 | locus YDR001C, strain nth1, stronger effect = lower value 1 | locus YDR069C, strain doa4, stronger effect = lower value 1.01 | locus YDR101C, strain arx1, stronger effect = lower value 0.996 | locus YDR137W, strain rgp1, stronger effect = lower value 0.953 | locus YDR150W, strain NUM1, stronger effect = lower value 1 | locus YDR159W, strain sac3, stronger effect = lower value 1.03 | locus YDR162C, strain NBP2, stronger effect = lower value 1.01 | locus YDR195W, strain ref2 0.969 | locus YDR297W, strain sur2, stronger effect = lower value 1 | locus YDR318W, strain mcm21, stronger effect = lower value 1.02 | locus YDR334W, strain swr1, stronger effect = lower value 0.995 | locus YDR335W, strain msn5, stronger effect = lower value 1 | locus YDR388W, stronger effect = lower value 1.01 | locus YDR392W, strain spt3, stronger effect = lower value 0.996 | locus YDR502C, strain sam2, stronger effect = lower value 1.01 | locus YEL003W, strain gim4, stronger effect = lower value 1 | locus YEL037C, strain rad23, stronger effect = lower value 1.01 | locus YEL061C, strain CIN8 (second series), stronger effect = lower value 1 | locus YEL061C, strain CIN8, stronger effect = lower value 1.01 | locus YER015W, strain faa2, stronger effect = lower value 1 | locus YER016W, strain bim1, stronger effect = lower value 1 | locus YER110C, stronger effect = lower value 1.01 | locus YER111C, strain swi4, stronger effect = lower value 0.994 | locus YER155C, strain BEM2 (second series), stronger effect = lower value 0.992 | locus YER155C, strain BEM2, stronger effect = lower value 1.01 | locus YER167W, strain BCK2, stronger effect = lower value 1.01 | locus YFR010W, strain ubp6, stronger effect = lower value 1.01 | locus YGL078C, strain dbp3, stronger effect = lower value 1.02 | locus YGL086W, strain mad1, stronger effect = lower value 1.01 | locus YGL167C, strain pmr1, stronger effect = lower value 0.998 | locus YGL173C, strain kem1, stronger effect = lower value 0.996 | locus YGL227W, strain vid30, stronger effect = lower value 0.988 | locus YGL240W, strain doc1, stronger effect = lower value 0.99 | locus YGL248W, strain PDE1, stronger effect = lower value 1.01 | locus YGL253W, strain hxk2, stronger effect = lower value 0.999 | locus YGR078C, strain PAC10, stronger effect = lower value 0.997 | locus YGR135W, strain pre9, stronger effect = lower value 0.997 | locus YGR229C, strain SMI1, stronger effect = lower value 1 | locus YGR252W, strain gcn5, stronger effect = lower value 0.983 | locus YHR013C, strain ard1, stronger effect = lower value 1 | locus YHR027C, strain rpn1, stronger effect = lower value 0.994 | locus YHR030C, strain SLT2, stronger effect = lower value 0.979 | locus YHR079C, strain IRE1 (second series), stronger effect = lower value 1.02 | locus YHR079C, strain IRE1, stronger effect = lower value 0.978 | locus YHR094C, strain hxt1, stronger effect = lower value 1.01 | locus YHR129C, strain ARP1, stronger effect = lower value 1.01 | locus YHR142W, strain chs7, stronger effect = lower value 0.995 | locus YHR200W, strain rpn10, stronger effect = lower value 1.01 | locus YIL066C, strain RNR3, stronger effect = lower value 1.02 | locus YIL073C, strain SPO22, stronger effect = lower value 1.07 | locus YIL125W, strain kgd1, stronger effect = lower value 1 | locus YIR030C, strain dcg1, stronger effect = lower value 1.02 | locus YJL092W, strain hpr5, stronger effect = lower value 0.995 | locus YJL095W, strain BCK1 (second series), stronger effect = lower value 1 | locus YJL095W, strain BCK1, stronger effect = lower value 0.987 and 0.984 | locus YJL115W, strain asf1, stronger effect = lower value 0.986 | locus YJL129C, strain trk1, stronger effect = lower value 0.997 | locus YJL134W, strain LCB3, stronger effect = lower value 0.993 | locus YJL154C, strain vps35, stronger effect = lower value 1 | locus YJL164C, strain tpk1, stronger effect = lower value 1.01 | locus YJL166W, strain qcr8, stronger effect = lower value 1 | locus YJL168C, strain set2, stronger effect = lower value 1.01 | locus YJL187C, strain SWE1 (second series), stronger effect = lower value 1.01 | locus YJL187C, strain SWE1, stronger effect = lower value 1.01 | locus YJR043C, strain POL32, stronger effect = lower value 1.01 | locus YJR066W, strain TOR1, stronger effect = lower value 0.928
